AMA1 RON2 block: qHTS for Inhibitors of AMA1-RON; Towards Development of Antimalarial Drug Lead: Primary Screen | Plasmodium falciparum AMA1 (3D7) - RON2 peptide interaction | AlphaScreen AMA1-biotinylated RON2 peptide binding | Potency, µM (titrated, usually from 58.2 µM), usual class: inhibitors | 360,000 compounds, 0.2% hits; active means well fitted inhibition curve with a large enough effect; inconclusive means small, poorly fitted or top-dose-only effect; inactive means no such curve, though single readings can be large or run the other way; further: nearly all actives have a fitted effect of over 45% in size
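AMA1 (3D7) with his tag at 25 nM final met compounds first, then biotinylated RON2 peptide at 25 nM; detection used donor plus acceptor beads, 10 µg/mL apiece, read by AlphaScreen after 30 min at room temperature.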
MARV entry inh: qHTS for inhibitors of binding or entry into cells for Marburg Virus; Marburg virus pseudotyped entry inhibition, cell reporter; Potency, µM (series often up to 37.8 µM), most hits filed as inhibitors; 300,000 compounds, 1.8% hits; calls by dose curve; tested in HEK293 cells
CHX counter: Cycloheximide Counterscreen for Small Molecule Inhibitors of Shiga Toxin | cell reporter, cycloheximide protein synthesis inhibition counterscreen | max response, % | 300,000 compounds, 12% hits; in the data active means max response mostly above about 13%, no sharp cut-off; inactive means mostly below about 14%; further: read at 38.3 µM for the half of the compounds with a filed dose
Shiga toxin inh: A qHTS for Small Molecule Inhibitors of Shiga Toxin | inhibition, % at 38.7 µM | AID 2315, 2010 | Vero cells, Shiga toxin protein synthesis inhibition reporter | 290,000 compounds, 9.2% hits; in the data active means inhibition mostly above about 28%, no sharp cut-off; inactive means mostly below about 43%
Lassa entry inh: qHTS for Inhibitors of binding or entry into cells for Lassa Virus; Lassa virus pseudotype entry inhibition, cell reporter; Potency, µM (doses to about 37.9 µM), actives largely listed as inhibitors; 300,000 compounds, 1.2% hits; AID 540256, 2011; calls by dose curve; tested in HEK293 cells; further: nearly all actives have a fitted effect of over 50% in size
A number is an active result; ! = a repeat was not active; [ ] = dose if it differs, or a comment. Shown is part of a subset that was picked to be rich in hits.

Results for COCCn1nnnc1C(C(C)C)N(Cc1ccccc1)Cc1cc2cc(OC)ccc2[nH]c1=O (stereo not given) ?
AMA1 RON2 block: inactive; MARV entry inh: inactive; CHX counter: inactive; Shiga toxin inh: inactive; Lassa entry inh: inconclusive

Results for COC(=O)C1(C(=O)OC)CC(CO)C(=O)[C@@H]1c1ccccc1 (stereo not given in full) ?
MARV entry inh: inactive

What do the screens show for `Cc1cc(NC(=O)c2ccccc2Cl)no1`?
AMA1 RON2 block: inactive; MARV entry inh: inactive; CHX counter: 54.2; Shiga toxin inh: active; Lassa entry inh: inconclusive

How did Cc1ccc2nc(SCC(=O)N3CCCC3)[nH]c2c1 do in these assays?
AMA1 RON2 block: inactive; MARV entry inh: inactive; CHX counter: 22.5; Shiga toxin inh: inactive; Lassa entry inh: inconclusive

Results for Clc1ccc(OCc2nc(-c3ccccn3)n[nH]2)cc1 ?
AMA1 RON2 block: inactive; MARV entry inh: inconclusive; CHX counter: 40; Shiga toxin inh: 21; Lassa entry inh: inactive

Results for COc1ccc(OC)c(CCNC(=O)CSc2ccsc2[N+](=O)[O-])c1 ?
AMA1 RON2 block: inactive; CHX counter: inactive; Shiga toxin inh: inactive

What do the screens show for `c1ccc2c(c1)Cc1cc(CN3CCOCC3)ccc1-2`?
AMA1 RON2 block: inactive; MARV entry inh: inconclusive; CHX counter: 41; Shiga toxin inh: 76; Lassa entry inh: inactive

What do the screens show for `Cn1nnnc1Sc1ncnc2scc(-c3ccc(F)cc3)c12`?
AMA1 RON2 block: inactive; MARV entry inh: 8.2µM; CHX counter: inactive; Shiga toxin inh: inactive; Lassa entry inh: 4.1µM

Results for CCN1CCN(Cc2ccc(NC(=O)c3ccc(C)c(NC(=O)c4cccc5[nH]ccc45)c3)cc2C(F)(F)F)CC1 ?
AMA1 RON2 block: inactive; CHX counter: 52.5; Shiga toxin inh: 93.6

How did Cc1ccc(NC(=O)CSc2nnnn2C2CC2)cc1S(=O)(=O)N1CCOCC1 do in these assays?
AMA1 RON2 block: inactive; MARV entry inh: inactive; Lassa entry inh: inactive

Results for CCn1c(=N)n(CC(=O)c2ccc(OC)cc2)c2ccccc21 ?
AMA1 RON2 block: inactive; MARV entry inh: 10µM; CHX counter: inactive; Shiga toxin inh: inactive; Lassa entry inh: inconclusive

How did COc1ccc(Br)cc1S(=O)(=O)N1CCCC1 do in these assays?
AMA1 RON2 block: inactive; MARV entry inh: inactive; CHX counter: 30.0; Shiga toxin inh: 53.6; Lassa entry inh: inactive

What do the screens show for `O=C(COc1ccccc1[N+](=O)[O-])c1ccccc1`?
AMA1 RON2 block: inactive; MARV entry inh: inactive; CHX counter: 25; Shiga toxin inh: inactive; Lassa entry inh: inactive

What do the screens show for `CN1CCC(=NNC(=O)C(=O)Nc2cccc(Br)c2)CC1`?
AMA1 RON2 block: inactive; MARV entry inh: inconclusive; CHX counter: inactive; Shiga toxin inh: inactive; Lassa entry inh: inactive

Results for CCOc1ccc(CNC(=O)CCC(=O)N2CC(C)Sc3ccccc32)cc1 (stereo not given) ?
Lassa entry inh: inactive

What do the screens show for `COCCn1c(=S)[nH]c2cc(C(=O)N3CCN(Cc4ccc5c(c4)OCO5)CC3)ccc2c1=O`?
AMA1 RON2 block: inactive; MARV entry inh: 6.5µM; CHX counter: inactive; Shiga toxin inh: inactive; Lassa entry inh: inconclusive

How did Oc1ccc(C=Nc2ccccc2-c2nc3ccccc3[nH]2)c(O)c1 do in these assays?
AMA1 RON2 block: inactive; MARV entry inh: inactive; CHX counter: 13.1; Shiga toxin inh: inactive; Lassa entry inh: inconclusive

What do the screens show for `Cc1c(C(N)=O)c(-c2ccccc2)nn1-c1ccccc1`?
AMA1 RON2 block: inactive; MARV entry inh: inactive; CHX counter: inactive; Shiga toxin inh: inactive; Lassa entry inh: inactive

How did CCCOc1ccc(C(=O)CCNc2ccc(C)c(Cl)c2)cc1 do in these assays?
AMA1 RON2 block: inactive; MARV entry inh: inactive; CHX counter: inactive; Shiga toxin inh: inactive; Lassa entry inh: inactive

How did COc1ccc(C(=O)N/N=C/c2ccc(SC)cc2)cc1 do in these assays?
AMA1 RON2 block: inactive; MARV entry inh: inconclusive; CHX counter: 19; Shiga toxin inh: inactive; Lassa entry inh: inconclusive

How did Brc1ccc(C2=Nc3ccccc3C(c3ccncc3)=NN2)cc1 do in these assays?
AMA1 RON2 block: inactive; MARV entry inh: inactive; CHX counter: inactive; Shiga toxin inh: inactive; Lassa entry inh: inactive

Results for O=C(Nc1ccc(Oc2cccnc2)nc1)c1ccc(C(F)(F)F)cc1 ?
AMA1 RON2 block: inactive; MARV entry inh: 5.62µM; CHX counter: inactive; Shiga toxin inh: inactive; Lassa entry inh: inactive

Results for O=C(O)CC(Cc1ccccc1)(C(=O)O)c1ccccc1 (stereo not given) ?
AMA1 RON2 block: inactive; CHX counter: inactive; Shiga toxin inh: inactive

How did O=C(CCS(=O)(=O)c1ccccc1Cl)NCCC1=CCCCC1 do in these assays?
AMA1 RON2 block: inactive; MARV entry inh: inactive; CHX counter: 35; Shiga toxin inh: 61; Lassa entry inh: inactive

How did Cc1ccc(NC(=S)c2ccncc2)cc1 do in these assays?
AMA1 RON2 block: inactive; CHX counter: inactive; Shiga toxin inh: inactive

What do the screens show for `CCOC(=O)c1cccc(NC(=O)NC(C)c2c(-n3cccc3)sc3c2CCN(C)C3)c1` (stereo not given)?
Lassa entry inh: inactive

How did CC[n+]1c(/C=C/C=C/N(C(C)=O)c2ccccc2)sc2ccccc21 do in these assays?
AMA1 RON2 block: inactive; MARV entry inh: inconclusive; CHX counter: inactive; Shiga toxin inh: inactive; Lassa entry inh: inactive

How did CSc1ncc(CN2CCc3c([nH]c4ccccc34)C2c2cccc(O)c2)cn1 (stereo not given) do in these assays?
AMA1 RON2 block: inactive; CHX counter: inactive; Shiga toxin inh: inactive

Results for Cc1cccc(NS(=O)(=O)c2cccc(C(=O)NCC(c3ccc(F)cc3)N3CCOCC3)c2)c1 (stereo not given) ?
AMA1 RON2 block: inactive[11.6 µM]; MARV entry inh: inconclusive; Lassa entry inh: inconclusive

How did COc1cnc(-c2ccccn2)nc1N(C)c1ccccc1 do in these assays?
AMA1 RON2 block: inactive; MARV entry inh: inconclusive; CHX counter: 48.0; Shiga toxin inh: 66.5; Lassa entry inh: inconclusive

Results for NS(=O)(=O)c1ccc(CCNC(=O)c2ccc3nc(CCc4ccccc4)oc3c2)cc1 ?
Lassa entry inh: inactive

Results for CC(=O)/C(C#N)=C1\NC(=O)C(Cc2cc(Cl)ccc2Cl)S1 (stereo not given) ?
AMA1 RON2 block: inactive; CHX counter: inactive; Shiga toxin inh: inactive

Results for O=C1/C(=C\c2ccccc2)CN(C(=O)CCN2CCCCC2)C/C1=C/c1ccccc1 ?
AMA1 RON2 block: inactive; MARV entry inh: 1µM; Lassa entry inh: inconclusive

How did O=C(Oc1coc(CSc2ncccn2)cc1=O)c1cccs1 do in these assays?
AMA1 RON2 block: inactive; MARV entry inh: inactive; CHX counter: 16; Shiga toxin inh: inactive; Lassa entry inh: inactive

How did CCOC(=O)N1CCN(C(=O)c2ccc3c(c2)N(Cc2cc(C)ccc2C)C(=O)c2ccccc2S3=O)CC1 (stereo not given) do in these assays?
AMA1 RON2 block: inactive; MARV entry inh: inconclusive; CHX counter: inactive; Shiga toxin inh: inactive; Lassa entry inh: inconclusive

How did Cc1ccc(NCC(=O)Nc2ccc(Br)cc2)cc1C do in these assays?
AMA1 RON2 block: inactive; CHX counter: 18.1; Shiga toxin inh: inactive

How did NS(=O)(=O)c1cccc(NC(=O)COC(=O)CN2C(=O)c3ccccc3C2=O)c1 do in these assays?
AMA1 RON2 block: inactive; MARV entry inh: inactive; Lassa entry inh: inactive

Results for O=C(NCCOc1ccccc1Cl)c1cc(F)c(F)cc1Cl ?
AMA1 RON2 block: inactive; MARV entry inh: inconclusive; CHX counter: 53; Shiga toxin inh: 74; Lassa entry inh: inactive

Source: PubChem
